Results published in PubChem BioAssay (NCATS).
Where “and” joins values, the source holds several entries; their conditions need not be identical. Equal values may be shown once. Inconclusive results are not listed. Calls of active or inactive are those of the source. Unless noted, the call rests on the fitted dose curve; in most records, active means well fitted curve in either direction with a large enough effect (not every such curve was filed as active); inconclusive means small, poorly fitted or top-dose-only effect, or another doubt; inactive means flat fitted curve, though single readings scatter.

Key:
[1] = AP1 Signaling Pathway (AID 357); further: on the % scale 0 is the no-effect control and ±100 the full control effect
Method in brief: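 AP-1-bla ME-180 cells with beta-lactamase reporter under AP-1 response element, stimulated with EC50 EGF; compounds titrated, 5 hours at 37 degrees Celsius. CCF4 read at 460/530 nm ratio; positive and negative modulators judged by AC50.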

[2] = biological target: Cytochrome P450 1A2 (Homo sapiens) (UniProt P05177); experiment: p450-cyp1a2 (AID 410; calls by dose curve; further: potency means the concentration at half of the fitted maximal effect;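 on activity change, negative = inhibition: -100% = full effect of reference inhibitor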)
Cytochrome P450 1A2 (Homo sapiens), sequence (P05177 whole entry, looked up): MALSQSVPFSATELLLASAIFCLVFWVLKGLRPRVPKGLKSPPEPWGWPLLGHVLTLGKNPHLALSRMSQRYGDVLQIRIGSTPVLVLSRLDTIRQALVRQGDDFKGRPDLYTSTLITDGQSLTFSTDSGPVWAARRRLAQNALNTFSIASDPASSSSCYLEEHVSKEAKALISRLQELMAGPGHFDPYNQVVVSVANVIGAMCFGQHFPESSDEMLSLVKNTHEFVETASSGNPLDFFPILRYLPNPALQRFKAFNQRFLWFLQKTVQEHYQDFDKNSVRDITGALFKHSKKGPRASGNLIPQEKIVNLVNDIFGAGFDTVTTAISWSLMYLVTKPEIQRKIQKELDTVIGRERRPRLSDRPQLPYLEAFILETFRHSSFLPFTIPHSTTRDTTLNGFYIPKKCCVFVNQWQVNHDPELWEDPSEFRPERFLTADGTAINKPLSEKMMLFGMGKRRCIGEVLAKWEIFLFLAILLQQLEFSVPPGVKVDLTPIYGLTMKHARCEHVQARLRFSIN
Method in brief: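 Luminescent readout of luciferin formed from Luciferin-ME by human CYP1A2; data normalized against complete inhibition by 57 uM furafylline. Enzyme 20nM, substrate 100uM at Km, 100mM KPO4 buffer, 60 min reaction at room temperature.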

[3] = NFAT Signaling Pathway (AID 444);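 further: carbachol stimulus at about its EC50 of 1 µM final; on the % scale 0 is the no-effect control and ±100 the full control effect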
Method in brief: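 Jurkat cells with NFAT-driven β-lactamase reporter and co-expressed M1 receptor, stimulated with carbachol (final 1 uM, ~EC50), compound titration, 5 h at 37 °C. CCF4 loaded 1 h at RT; 460/530 nm ratio gave %activity and AC50.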

[4] = Stat Signaling Pathway (AID 446);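 further: ME-180 cervical cancer cells given 40 pM IL-6 alongside compound; SIE-controlled beta-lactamase reporter measured as 460/530 nm FRET emission ratio; on the % scale 0 is the no-effect control and ±100 the full control effect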
Method in brief: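 Screening format detects activators and inhibitors alike: ME-180 SIE-bla cells stimulated at 40 pM IL-6 for 5 hrs with compound, then dual-emission beta-lactamase read at 405 nm excitation.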

[5] = biological target: Glucocorticoid receptor (Homo sapiens) (UniProt P04150); experiment: GR-GFP Redistribution (AID 450;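 active means compounds whose dose series gives a full or clear partial fitted curve of increased nuclear translocation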; further: potency means the concentration at half of the fitted maximal effect); conditions: U2OS GR-GFP nuclear translocation, laser cytometry, 2 h
Glucocorticoid receptor (Homo sapiens), sequence (P04150 whole entry, looked up, the tested form may be a part): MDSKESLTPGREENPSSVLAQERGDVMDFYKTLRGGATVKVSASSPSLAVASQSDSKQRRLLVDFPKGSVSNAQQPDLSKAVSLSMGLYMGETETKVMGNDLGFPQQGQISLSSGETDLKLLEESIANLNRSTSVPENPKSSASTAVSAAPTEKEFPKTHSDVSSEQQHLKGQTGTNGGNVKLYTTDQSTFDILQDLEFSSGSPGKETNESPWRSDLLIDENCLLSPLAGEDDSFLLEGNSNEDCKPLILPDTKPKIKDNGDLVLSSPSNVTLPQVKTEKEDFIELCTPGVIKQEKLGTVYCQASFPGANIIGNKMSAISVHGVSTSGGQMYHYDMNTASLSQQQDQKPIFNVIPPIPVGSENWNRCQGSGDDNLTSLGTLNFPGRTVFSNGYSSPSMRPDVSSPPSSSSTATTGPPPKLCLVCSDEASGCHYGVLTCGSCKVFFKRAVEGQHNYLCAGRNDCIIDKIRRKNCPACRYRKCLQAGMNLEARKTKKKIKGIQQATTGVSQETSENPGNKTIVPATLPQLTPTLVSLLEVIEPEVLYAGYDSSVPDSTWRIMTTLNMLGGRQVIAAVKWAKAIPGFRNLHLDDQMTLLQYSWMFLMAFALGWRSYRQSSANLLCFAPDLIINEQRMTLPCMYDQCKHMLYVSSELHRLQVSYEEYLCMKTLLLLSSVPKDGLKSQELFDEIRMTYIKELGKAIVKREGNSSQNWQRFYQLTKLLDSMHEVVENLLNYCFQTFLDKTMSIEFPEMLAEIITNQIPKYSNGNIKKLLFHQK

[6] = biological target: Glucocorticoid receptor (Homo sapiens) (UniProt P04150); experiment: GR-EFC Redistribution (AID 451; calls by dose curve; further: potency means the concentration at half of the fitted maximal effect); conditions: CHO-K1 GR-EFC translocation, beta-gal luminescence, 2 h
Method in brief: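 CHO-K1 cells expressing nuclear EA and GR-ED fragments of b-gal; compounds titrated up to 46 uM final, 2 h at 37 C. GR nuclear translocation read as complemented b-gal luminescence after 1 h RT detection.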

[7] = biological target: Mitogen-activated protein kinase 10 (Mus musculus) (UniProt Q61831); experiment: JNK3 AlphaScreen Assay (AID 530);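 further: kinase came from lysate of stimulated human HepG2 cells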; further: potency means the concentration at half of the fitted maximal effect;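 on activity change, negative = inhibition: signal reports phosphorylation of biotinylated GST-cJun 1-79 at Ser73 with 10 µM ATP; series mostly up to about 57 µM; on the % scale 0 is the no-effect control and ±100 the full control effect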
Method in brief: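 Pre-activated (IL-1β/TNFα) JNK3 in HepG2 lysates phosphorylates biotin-GST-cJun(1-79), 10 uM ATP; anti-phospho-cJun(Ser73) AlphaScreen read at room temperature, pH 7.6 Tris buffer. Compounds pre-incubated 15 min as titrations.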

[8] = biological target: Lysosomal acid glucosylceramidase (Homo sapiens) (UniProt P04062); experiment: Glucocerebrosidase-p2 (AID 348; in the data active means potency below about 10 µM; further: potency means the concentration at half of the fitted maximal effect); conditions: purified GBA, blue fluorogenic substrate, 40 min
Lysosomal acid glucosylceramidase (Homo sapiens), sequence (P04062 whole entry, looked up): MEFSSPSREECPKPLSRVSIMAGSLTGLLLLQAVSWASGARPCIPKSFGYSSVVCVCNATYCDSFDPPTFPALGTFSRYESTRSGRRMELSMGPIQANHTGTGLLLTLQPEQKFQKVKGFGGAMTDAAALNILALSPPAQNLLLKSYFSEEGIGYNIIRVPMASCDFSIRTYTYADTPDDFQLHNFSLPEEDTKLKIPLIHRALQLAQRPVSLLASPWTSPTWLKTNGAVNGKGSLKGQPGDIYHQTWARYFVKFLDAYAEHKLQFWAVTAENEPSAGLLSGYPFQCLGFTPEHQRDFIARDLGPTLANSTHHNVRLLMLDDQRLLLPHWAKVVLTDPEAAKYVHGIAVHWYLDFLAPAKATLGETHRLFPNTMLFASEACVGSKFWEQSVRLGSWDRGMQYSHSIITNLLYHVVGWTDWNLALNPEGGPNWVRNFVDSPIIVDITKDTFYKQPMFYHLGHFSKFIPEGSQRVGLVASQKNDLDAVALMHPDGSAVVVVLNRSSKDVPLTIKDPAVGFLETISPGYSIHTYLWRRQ
Method in brief: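 Compounds titrated from 0.6 nM upwards against 0.2 nM enzyme in pH 5.9 citric acid/KH2PO4, taurocholate, tween-20; blue fluorogenic substrate 80 uM, 40 min room temperature, stopped and read Ex 365/Em 440 for AC50.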

[9] = Cell Viability - BJ (AID 421; calls by dose curve;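 further: potency means the concentration at half of the fitted maximal effect; cells exposed to compound for 40 hours at 37 °C before readout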); conditions: BJ fibroblast viability, qHTS
Method in brief: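 Cytotoxicity in human BJ foreskin fibroblasts is scored as loss of cellular ATP after a 40-hour exposure, measured by luciferase luminescence. Controls are DMSO and 100 uM tamoxifen.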

[10] = Cell Viability - Jurkat (AID 426;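 active means dose-dependent loss of cell ATP signal giving a full or clear fitted curve, ranked by lower potency value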; further: potency means the concentration at half of the fitted maximal effect); conditions: qHTS
Method in brief: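 qHTS, 1536-well; Jurkat E6-1, 5000 cells/well, complete medium; cpd 40 hr, 37 °C; CellTiter-Glo 20 min RT; luminescence. AC50 by Hill fit.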

[11] = Cell Viability - Hek293 (AID 427;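 active means compounds whose dose-response curve shows a full or clear partial loss of cell viability, called from curve shape rather than a numeric limit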;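 further: potency means the concentration at half of the fitted maximal effect; cells exposed to compound for 40 hours at 37 °C before reading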); conditions: qHTS
Method in brief: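 qHTS, human embryonic kidney (adenovirus-transformed) cells; 40 hr cpd, 37 °C; CellTiter-Glo ATP luminescence. Norm: DMSO = 0, 100 uM tamoxifen = 100% inhibition. Hill-fit AC50.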

[12] = Cell Viability - HepG2 (AID 433; calls by dose curve;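 further: potency means the concentration at half of the fitted maximal effect; potency for ATP loss meaning cytotoxicity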); conditions: qHTS
Method in brief: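 HepG2 cells, 1500 per well, treated 40 hr at 37 °C in complete medium; viability from intracellular ATP by CellTiter-Glo luminescence. Normalized to DMSO and 100 uM tamoxifen; AC50 from Hill fit of qHTS concentration-response.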

[13] = Cell Viability - MRC5 (AID 434; calls by dose curve;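 further: potency means the concentration at half of the fitted maximal effect; potency reflects cytotoxicity seen as loss of intracellular ATP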); conditions: MRC5 lung fibroblast viability, qHTS
Method in brief: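 MRC5 normal human lung fibroblasts, 1500 cells/well, exposed to compound for 40 hr at 37 C. Cellular ATP was read by CellTiter-Glo luminescence; data normalized to DMSO and 100 uM tamoxifen, with AC50 from Hill fits.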

[14] = Cell Viability - SK-N-SH (AID 435; calls by dose curve;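 further: potency means the concentration at half of the fitted maximal effect; compound exposure lasted 40 h at 37 °C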); conditions: SK-N-SH neuroblastoma cell viability qHTS
Method in brief: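 SK-N-SH neuroblastoma cells (1500/well) treated 40 h at 37 °C in complete medium; viability read as cellular ATP by CellTiter-Glo luminescence. Normalized to DMSO and 100 uM tamoxifen; AC50 from Hill fits of qHTS concentration-response.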

[15] = Cell Viability - N2a (AID 540; active means well fitted curve in the direction sought with a large enough effect; an effect the other way counts as inactive or inconclusive;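 further: plate controls were DMSO alone for no effect and tamoxifen control for full effect; nearly all actives have a fitted effect of over 45% in size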)
Method in brief: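 Luminescent ATP signal (CellTiter-Glo, 20 min at room temperature) served as the viability read-out after N2a cells were treated with compounds for 40 hours at 37 °C. Concentration-response data were fitted to the Hill equation for AC50.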

[16] = Cell Viability - HUV-EC-C (AID 542; active means well fitted curve in the direction sought with a large enough effect; an effect the other way counts as inactive or inconclusive; further: on the % scale 0 is the no-effect control and ±100 the full control effect; nearly all actives have a fitted effect of over 35% in size)
Method in brief: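 qHTS cytotoxicity: HUV-EC-C, 1000 cells/well, 5 hr settle, compound 40 hr 37 °C, CellTiter-Glo, luminescence. AC50 via Hill equation.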

[17] = Cell Viability - H-4-II-E (AID 543; active means well fitted curve in the direction sought with a large enough effect; an effect the other way counts as inactive or inconclusive; further: on the % scale 0 is the no-effect control and ±100 the full control effect; nearly all actives have a fitted effect of over 35% in size)
Method in brief: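 Luminescent ATP signal (CellTiter-Glo) served as the viability read-out, with cytotoxicity seen as a concentration-dependent ATP drop. Cells were treated for 40 hours in complete medium. AC50 values derive from Hill-equation modelling.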

[18] = Cell Viability - SH-SY5Y (AID 544; active means well fitted curve in the direction sought with a large enough effect; an effect the other way counts as inactive or inconclusive;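 further: 0% = DMSO alone and -100% = 100 µM tamoxifen; nearly all actives have a fitted effect of over 55% in size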)
Method in brief: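 Luminescent ATP read-out (CellTiter-Glo) measures loss of viable SH-SY5Y neuroblastoma cells after 40 hr compound exposure at 37 °C. AC50 values derive from standard Hill modelling of qHTS concentration-response data.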

[19] = Cell Viability - Renal Proximal Tubule (AID 545; active means well fitted curve in the direction sought with a large enough effect; an effect the other way counts as inactive or inconclusive;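 further: 0% = DMSO only and -100% = 100 µM tamoxifen; nearly all actives have a fitted effect of over 40% in size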)
Method in brief: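 Rat renal proximal tubule primary cells, 1000/well, exposed to compounds for 40 hr at 37 °C in complete medium; cellular ATP read by CellTiter-Glo luminescence. AC50 from concentration-response fitted with standard Hill equation.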

[20] = Cell Viability - Mesenchymal (AID 546; active means well fitted curve in the direction sought with a large enough effect; an effect the other way counts as inactive or inconclusive;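 further: cells exposed to compound for 40 hours before reading; 0% = DMSO only and -100% = 100 µM tamoxifen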)
Method in brief: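 Human kidney mesenchymal cells from normal renal glomeruli, 1000 cells/well, rested 5 hr at 37 °C, then treated 40 hr at 37 °C in complete medium. Cellular ATP read by CellTiter-Glo luminescence; AC50 from Hill-equation fits.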

CN[C@H]1[C@@H](O[C@@H]2[C@H](O[C@@H]3[C@@H](O)[C@@H](O)[C@@H](N=C(N)N)[C@@H](O)[C@@H]3N=C(N)N)O[C@H](C)[C@@]2(O)C=O)O[C@@H](CO)[C@@H](O)[C@H]1O
inactive: outcome [1] | Potency [2] | outcome [3] | outcome [4] | Potency [5] > 20.6 µM | Potency [6] > 20.6 µM | Potency [7]

C=C1c2cccc(O)c2C(O)=C2C(=O)[C@@]3(O)C(O)=C(C(N)=O)C(=O)[C@@H](N(C)C)[C@@H]3[C@@H](O)[C@H]12
inactive: outcome [1] | Potency [2] | outcome [3] | outcome [4] | Potency [5] > 20.6 µM | Potency [6] > 20.6 µM | Potency [7]

CC(NCCc1ccc(O)cc1)C(O)c1ccc(O)cc1 (stereo not drawn)
inactive: outcome [1] | outcome [4] | Potency [5] > 20.6 µM

NC(=O)c1nnn(Cc2cc(Cl)c(C(=O)c3ccc(Cl)cc3)c(Cl)c2)c1N
inactive: Potency [8] > 11.4 µM | outcome [1] | activity change, negative = inhibition [2] -2.2% [at 2.29 µM] | outcome [3] | outcome [4] | Potency [5] > 46 µM | Potency [6] > 9.22 µM | Potency [7]

CC1C(=O)OC2C(O)C34C5CC(C(C)(C)C)C36C(OC(=O)C6O)OC4(C(=O)O5)C12O (stereo not drawn)
inactive: Potency [5] > 46 µM | Potency [6] > 46 µM | Potency [7]

CN1CCN2c3ncccc3Cc3ccccc3C2C1 (stereo not drawn)
inactive: Potency [5] > 46 µM | Potency [6] > 46 µM | Potency [7]

C[C@@H]1C[C@H]2[C@@H]3CCC4=CC(=O)C=C[C@]4(C)[C@@]3(F)[C@@H](O)C[C@]2(C)[C@@]1(O)C(=O)CO
inactive: Potency [9] > 92 µM | Potency [10] > 92 µM | Potency [11] > 92 µM | Potency [12] > 92 µM | Potency [13] > 92 µM | Potency [14] > 92 µM | outcome [15] | outcome [16] | outcome [17] | outcome [18] | outcome [19] | outcome [20]

CCCCC(C=O)NC(=O)C(CC(C)C)NC(=O)OCc1ccccc1 (stereo not drawn)
inactive: Potency [5] > 46 µM | Potency [6] > 46 µM | Potency [7]

Clc1ccc(COC(Cn2ccnc2)c2ccc(Cl)cc2Cl)c(Cl)c1 (stereo not drawn)
active: Potency [2] 1.26 µM
inactive: Potency [6] > 20.6 µM | Potency [7]

Cc1cc2nc3c(=O)[nH]c(=O)nc-3n(CC(O)C(O)C(O)CO)c2cc1C (stereo not drawn)
inactive: outcome [1] | outcome [3] | outcome [4] | Potency [5] > 20.6 µM | Potency [6] > 20.6 µM and > 46 µM | Potency [7]

O=c1cc(-c2ccc(O)c(O)c2)oc2cc(O)cc(O)c12
inactive: Potency [5] > 20.6 µM and > 46 µM | Potency [6] > 20.6 µM and > 46 µM
active: Potency [7] 6.31 µM

NS(=O)(=O)c1cc(Cl)c(Cl)c(S(N)(=O)=O)c1
inactive: outcome [1] | Potency [2] | outcome [3] | outcome [4] | Potency [5] > 20.6 µM | Potency [6] > 20.6 µM | Potency [7]

CCCCC[C@H](O)C=C[C@H]1[C@H](O)CC(=O)[C@H]1CCCCCCC(=O)O
inactive: Potency [5] > 46 µM | Potency [6] > 46 µM | Potency [7]

CN(C)c1ccccc1CN1CCCN(Cc2ccccc2N(C)C)C1c1ccncc1
inactive: Potency [8] > 11.4 µM | outcome [1] | Potency [2] | outcome [3] | outcome [4] | Potency [5] > 46 µM | Potency [6] > 9.22 µM | Potency [7]

CCC(=C(CC)c1ccc(O)cc1)c1ccc(O)cc1
active: Potency [2] 15.8 µM
inactive: Potency [5] > 20.6 µM | Potency [6] > 20.6 µM | Potency [7]

NCC1CCC(C(=O)O)CC1 (stereo not drawn)
inactive: outcome [1] | Potency [2] | outcome [3] | outcome [4] | Potency [7]

COc1nccc(-c2c(-c3ccc(F)cc3)ncn2C2CCC(O)CC2)n1 (stereo not drawn)
inactive: Potency [5] > 46 µM | Potency [6] > 46 µM

CN(C)CCN(Cc1ccc(Cl)cc1)c1ccccn1
inactive: outcome [4] | Potency [5] > 20.6 µM | Potency [6] > 20.6 µM | Potency [7]
active: Potency [2] 12.6 µM

Cc1ccc(NC(=O)c2cccc(N(C)C)c2)cc1NC(=O)c1ccc(O)cc1
active: Potency [2] 1.26 µM
inactive: Potency [5] > 46 µM | Potency [6] > 46 µM | Potency [7]

COc1ccc(CCN(C)CCCOc2ccc(S(=O)(=O)c3[nH]c4ccccc4c3C(C)C)cc2)cc1OC
inactive: Potency [5] > 46 µM | Potency [6] > 46 µM

O=S(=O)(O)c1ccc2cc(N=Nc3cc(S(=O)(=O)O)c4cccnc4c3O)ccc2c1
inactive: Potency [8] > 11.4 µM | outcome [1] | activity change, negative = inhibition [2] -18.8% [at 2.29 µM] | outcome [3] | Potency [5] > 46 µM | Potency [6] > 9.22 µM | Potency [7]

Cc1cc(NC(=O)Nc2ccc(N(C)C)cc2)c2cc(F)cc(F)c2n1
inactive: Potency [5] > 46 µM | Potency [6] > 46 µM
active: Potency [2] 0.126 µM
